The full data set covers some 7,900 targets. This sample favours those with a hit. About 0.6% of all pairs of compound and target were hits. A number with no mark means an inactive call.

Sequence of UniProt Q9Y613 (Q9Y613 whole entry, looked up): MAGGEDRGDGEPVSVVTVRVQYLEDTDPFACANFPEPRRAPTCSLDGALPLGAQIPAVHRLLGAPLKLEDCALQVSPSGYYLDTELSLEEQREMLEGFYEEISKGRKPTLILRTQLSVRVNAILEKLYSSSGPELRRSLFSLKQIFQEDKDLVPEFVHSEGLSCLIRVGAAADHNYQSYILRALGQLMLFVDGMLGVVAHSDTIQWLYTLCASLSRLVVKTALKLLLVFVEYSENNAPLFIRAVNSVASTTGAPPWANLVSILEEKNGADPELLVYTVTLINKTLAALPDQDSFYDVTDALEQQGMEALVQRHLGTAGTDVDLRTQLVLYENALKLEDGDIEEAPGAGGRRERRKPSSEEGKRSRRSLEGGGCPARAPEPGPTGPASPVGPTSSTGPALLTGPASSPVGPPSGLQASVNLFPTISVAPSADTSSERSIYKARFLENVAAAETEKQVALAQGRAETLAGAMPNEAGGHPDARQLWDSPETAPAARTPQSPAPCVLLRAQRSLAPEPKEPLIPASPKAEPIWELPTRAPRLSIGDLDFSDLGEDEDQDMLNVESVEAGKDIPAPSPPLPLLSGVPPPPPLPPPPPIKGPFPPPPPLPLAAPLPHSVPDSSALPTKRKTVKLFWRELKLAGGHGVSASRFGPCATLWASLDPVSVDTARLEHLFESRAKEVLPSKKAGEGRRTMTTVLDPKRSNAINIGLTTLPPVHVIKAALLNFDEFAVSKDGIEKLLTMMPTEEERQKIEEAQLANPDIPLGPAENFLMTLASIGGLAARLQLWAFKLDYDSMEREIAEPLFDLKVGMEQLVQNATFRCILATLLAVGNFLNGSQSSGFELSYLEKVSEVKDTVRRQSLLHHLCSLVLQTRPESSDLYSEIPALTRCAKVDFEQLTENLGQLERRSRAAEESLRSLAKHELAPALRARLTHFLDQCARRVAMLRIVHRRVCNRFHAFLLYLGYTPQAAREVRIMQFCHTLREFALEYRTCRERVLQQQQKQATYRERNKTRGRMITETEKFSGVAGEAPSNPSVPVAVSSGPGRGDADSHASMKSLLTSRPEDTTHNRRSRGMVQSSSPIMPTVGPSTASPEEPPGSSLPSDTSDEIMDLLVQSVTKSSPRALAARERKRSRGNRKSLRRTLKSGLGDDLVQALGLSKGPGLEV
Sequence of UniProt P55084 (P55084 whole entry, looked up): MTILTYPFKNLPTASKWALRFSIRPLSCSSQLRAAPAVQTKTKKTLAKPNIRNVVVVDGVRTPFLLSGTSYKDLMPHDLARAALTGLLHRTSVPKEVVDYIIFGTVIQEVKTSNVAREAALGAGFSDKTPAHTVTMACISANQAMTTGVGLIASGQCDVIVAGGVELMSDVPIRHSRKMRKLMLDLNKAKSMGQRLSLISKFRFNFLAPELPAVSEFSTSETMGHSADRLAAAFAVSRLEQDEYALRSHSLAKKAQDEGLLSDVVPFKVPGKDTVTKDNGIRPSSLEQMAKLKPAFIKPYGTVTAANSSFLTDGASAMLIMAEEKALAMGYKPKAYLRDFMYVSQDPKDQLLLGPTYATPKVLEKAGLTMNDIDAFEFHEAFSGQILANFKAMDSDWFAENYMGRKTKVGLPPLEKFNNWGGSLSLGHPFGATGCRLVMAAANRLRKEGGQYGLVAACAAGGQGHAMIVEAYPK
Sequence of UniProt Q9P2H3 (Q9P2H3 whole entry, looked up): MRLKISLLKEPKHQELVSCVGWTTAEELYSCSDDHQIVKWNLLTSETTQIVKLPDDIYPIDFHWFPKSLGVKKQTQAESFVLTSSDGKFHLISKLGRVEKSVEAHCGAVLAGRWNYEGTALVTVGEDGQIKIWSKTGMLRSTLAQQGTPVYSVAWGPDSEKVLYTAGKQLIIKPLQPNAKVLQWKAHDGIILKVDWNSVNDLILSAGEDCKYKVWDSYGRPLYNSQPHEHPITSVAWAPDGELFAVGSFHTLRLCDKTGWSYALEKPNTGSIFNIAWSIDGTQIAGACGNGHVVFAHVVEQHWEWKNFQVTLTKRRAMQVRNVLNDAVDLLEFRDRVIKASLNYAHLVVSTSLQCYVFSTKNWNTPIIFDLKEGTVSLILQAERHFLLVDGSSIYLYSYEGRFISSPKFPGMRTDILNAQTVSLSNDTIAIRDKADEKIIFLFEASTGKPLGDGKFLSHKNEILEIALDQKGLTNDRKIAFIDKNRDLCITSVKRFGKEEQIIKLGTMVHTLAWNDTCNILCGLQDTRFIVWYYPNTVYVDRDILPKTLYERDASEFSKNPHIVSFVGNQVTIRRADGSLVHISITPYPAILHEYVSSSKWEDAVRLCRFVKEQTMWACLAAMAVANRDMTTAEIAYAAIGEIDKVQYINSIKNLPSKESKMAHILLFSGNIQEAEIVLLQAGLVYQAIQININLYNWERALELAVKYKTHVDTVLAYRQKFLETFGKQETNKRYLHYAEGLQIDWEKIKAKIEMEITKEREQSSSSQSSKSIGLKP
Sequence of UniProt Q49A26 (Q49A26 whole entry, looked up): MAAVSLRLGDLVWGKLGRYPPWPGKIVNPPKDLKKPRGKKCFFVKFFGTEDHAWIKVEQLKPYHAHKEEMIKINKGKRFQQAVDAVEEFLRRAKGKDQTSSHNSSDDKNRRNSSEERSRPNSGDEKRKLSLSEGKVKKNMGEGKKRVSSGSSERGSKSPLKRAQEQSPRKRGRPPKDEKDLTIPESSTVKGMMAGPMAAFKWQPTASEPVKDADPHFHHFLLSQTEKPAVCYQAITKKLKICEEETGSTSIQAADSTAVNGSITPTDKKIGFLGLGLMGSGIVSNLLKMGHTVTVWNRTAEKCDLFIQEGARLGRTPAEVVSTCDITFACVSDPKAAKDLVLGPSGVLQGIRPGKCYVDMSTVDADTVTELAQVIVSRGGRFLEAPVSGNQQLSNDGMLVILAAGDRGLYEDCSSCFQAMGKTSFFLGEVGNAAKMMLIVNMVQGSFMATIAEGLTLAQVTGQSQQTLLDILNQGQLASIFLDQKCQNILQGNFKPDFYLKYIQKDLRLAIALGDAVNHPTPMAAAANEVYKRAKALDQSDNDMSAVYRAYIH
Sequence of UniProt P29083 (P29083 whole entry, looked up): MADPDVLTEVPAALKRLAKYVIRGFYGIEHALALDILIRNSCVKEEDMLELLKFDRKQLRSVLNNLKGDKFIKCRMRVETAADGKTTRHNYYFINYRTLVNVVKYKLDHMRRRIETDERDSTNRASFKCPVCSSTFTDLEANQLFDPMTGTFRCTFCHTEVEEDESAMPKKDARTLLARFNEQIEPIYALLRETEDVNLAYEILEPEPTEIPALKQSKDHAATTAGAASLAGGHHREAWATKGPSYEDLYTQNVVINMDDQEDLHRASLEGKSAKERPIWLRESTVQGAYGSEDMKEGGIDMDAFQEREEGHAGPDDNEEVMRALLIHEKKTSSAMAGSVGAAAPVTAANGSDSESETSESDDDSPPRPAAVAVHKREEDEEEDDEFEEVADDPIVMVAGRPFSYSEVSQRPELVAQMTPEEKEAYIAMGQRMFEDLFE
Sequence of UniProt Q92769 (Q92769 whole entry, looked up): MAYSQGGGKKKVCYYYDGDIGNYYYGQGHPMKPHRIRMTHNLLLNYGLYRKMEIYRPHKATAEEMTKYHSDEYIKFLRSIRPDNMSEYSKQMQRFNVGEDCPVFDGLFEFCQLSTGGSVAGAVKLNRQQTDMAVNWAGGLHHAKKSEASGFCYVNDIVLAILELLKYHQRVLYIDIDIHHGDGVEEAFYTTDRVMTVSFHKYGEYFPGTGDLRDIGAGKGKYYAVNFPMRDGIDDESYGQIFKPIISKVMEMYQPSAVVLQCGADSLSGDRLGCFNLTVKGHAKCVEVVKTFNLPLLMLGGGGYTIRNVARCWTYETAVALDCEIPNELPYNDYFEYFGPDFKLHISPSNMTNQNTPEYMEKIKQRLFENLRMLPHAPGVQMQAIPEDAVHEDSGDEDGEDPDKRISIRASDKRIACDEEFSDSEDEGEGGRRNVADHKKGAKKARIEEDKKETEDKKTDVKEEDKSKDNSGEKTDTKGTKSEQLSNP
Sequence of UniProt Q96I24 (Q96I24 whole entry, looked up): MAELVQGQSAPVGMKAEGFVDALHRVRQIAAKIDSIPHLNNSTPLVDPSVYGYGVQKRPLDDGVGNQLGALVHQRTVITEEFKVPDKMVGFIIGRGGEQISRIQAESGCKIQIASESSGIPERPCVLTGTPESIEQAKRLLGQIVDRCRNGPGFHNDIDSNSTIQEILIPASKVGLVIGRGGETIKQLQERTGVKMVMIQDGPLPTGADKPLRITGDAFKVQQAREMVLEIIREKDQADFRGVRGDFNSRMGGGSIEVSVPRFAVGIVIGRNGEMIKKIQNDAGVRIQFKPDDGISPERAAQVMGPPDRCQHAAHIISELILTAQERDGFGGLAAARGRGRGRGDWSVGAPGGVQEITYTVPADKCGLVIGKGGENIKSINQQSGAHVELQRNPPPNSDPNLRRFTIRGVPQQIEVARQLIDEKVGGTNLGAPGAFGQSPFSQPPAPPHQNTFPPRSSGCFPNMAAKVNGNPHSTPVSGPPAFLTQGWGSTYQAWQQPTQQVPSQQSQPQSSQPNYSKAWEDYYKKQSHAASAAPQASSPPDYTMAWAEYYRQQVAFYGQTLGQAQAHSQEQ
Sequence of UniProt Q8N2G8 (Q8N2G8 whole entry, looked up): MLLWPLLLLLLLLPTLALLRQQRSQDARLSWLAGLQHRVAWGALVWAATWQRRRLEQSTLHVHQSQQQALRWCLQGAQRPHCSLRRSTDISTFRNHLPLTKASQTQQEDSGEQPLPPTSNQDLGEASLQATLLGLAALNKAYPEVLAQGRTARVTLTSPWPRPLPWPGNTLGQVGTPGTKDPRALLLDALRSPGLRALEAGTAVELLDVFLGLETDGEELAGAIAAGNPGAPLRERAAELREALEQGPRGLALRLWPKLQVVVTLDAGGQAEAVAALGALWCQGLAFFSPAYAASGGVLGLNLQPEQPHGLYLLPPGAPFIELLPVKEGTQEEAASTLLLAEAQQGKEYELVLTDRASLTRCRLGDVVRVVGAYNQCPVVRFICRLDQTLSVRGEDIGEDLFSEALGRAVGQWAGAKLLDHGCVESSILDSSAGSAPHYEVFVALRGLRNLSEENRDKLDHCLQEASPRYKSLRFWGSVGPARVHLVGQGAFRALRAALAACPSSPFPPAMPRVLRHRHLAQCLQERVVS

Compound in one experiment: Cn1cc(-c2ccc3c(c2)CCN3C(=O)Cc2cccc(C(F)(F)F)c2)c2c(N)ncnc21
The experiment in a line: log2 fold change, soluble protein after heating vs DMSO (PISA); higher = thermal stabilisation; K562 cells, 10 uM, 30 min; active = over 0.2 and 3.5 SD of the protein, either way, in both replicates (recomputed). In short, it runs like this: (§1)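 Aliquots of K562 cells (2×10^6 cells/mL) treated with 10 μM compound for 30 min were heated for 3 min over 48°C-58°C. After pooling and extraction in PBS with 0.5% NP-40 at 4°C, soluble protein from a 21,000xg, 90 min spin was quantified by TMTpro 16plex LC-MS/MS with channel sums equalised. Thermal stability is expressed against control samples, from duplicates, as a log2 fold change.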
For HSPA8 (UniProt E9PK54), the log2 fold change was -0.409 (active).
Still for that read-out and setting: with FUCA1 (UniProt P04066) the figure was -0.054.
For GCSH (UniProt P23434), the log2 fold change was 0.016.
As for IFNGR1 (UniProt P15260), the log2 fold change is 0.123.
For the target GSTM4 (UniProt Q03013), the log2 fold change was 0.026.
GHDC (UniProt Q8N2G8): the log2 fold change was 0.045.
As for FUBP3 (UniProt Q96I24), the log2 fold change is -0.059.
Take GLCCI1 (UniProt Q86VQ1): the log2 fold change is 0.03.
With FAT1 (UniProt Q14517), the log2 fold change is 0.009.
Same read-out and setting: with FECH isoform 2 (UniProt P22830) the figure was 0.549; with GSTT1 (UniProt P30711), 0.014.
For the target HECTD1 (UniProt Q9ULT8), the log2 fold change was -0.058.
Turning to FHOD1 (UniProt Q9Y613), the log2 fold change is -0.238.
Regarding GLRX3 (UniProt O76003), the log2 fold change is -0.015.
Same read-out and setting: with HDAC2 (UniProt Q92769) the figure was -0.01.
With HMGCR isoform 3 (UniProt P04035), the log2 fold change is -0.023.
In the case of HSPA8 (UniProt P11142), the log2 fold change is -0.029.
Take GLYR1 (UniProt Q49A26): the log2 fold change was -0.004.
On to HNRNPK isoform 2 (UniProt P61978), for which the log2 fold change is 0.031.
Same read-out and setting: with HDAC7 isoform 5 (UniProt Q8WUI4) the figure was 0.026; with FASTKD1 (UniProt Q53R41), 0.217; with GNL1 (UniProt P36915), 0.047.
As to GTF2E1 (UniProt P29083), the log2 fold change is 0.02.
For the target GLA (UniProt P06280), the log2 fold change was 0.005.
Still for that read-out and setting: with FBXO42 (UniProt Q6P3S6) the figure was 0.137.
The same measure, in the same setting: with HRAS (UniProt P01112) the figure was 0.041; with IFT80 isoform 3 (UniProt Q9P2H3), 0.036; with HBA1 (UniProt P69905), 0.156.
Still for that read-out and setting: with HIKESHI (UniProt Q53FT3) the figure was 0.043; with HADHB (UniProt P55084), 0.155.
Regarding GOPC (UniProt Q9HD26), the log2 fold change is -0.005.
Take HBQ1 (UniProt P09105): the log2 fold change was 0.12.
Take HNRNPH2 (UniProt P55795): the log2 fold change was -0.021.
With GIGYF2 (UniProt Q6Y7W6), the log2 fold change is 0.054.

Compound in the next experiment: Cn1cc(-c2ccc3nnc(C(F)(F)c4ccc5ncccc5c4)n3n2)cn1
The description is as above. In short, it runs like this:
as §1
Take HSPA8 (UniProt E9PK54): the log2 fold change was 0.062.
As to FUCA1 (UniProt P04066), the log2 fold change was 0.011.
On the same count and under the same terms, with GCSH (UniProt P23434) the figure was 0.016; with IFNGR1 (UniProt P15260), -0.123.
Regarding GSTM4 (UniProt Q03013), the log2 fold change is -0.141.
For GHDC (UniProt Q8N2G8), the log2 fold change was 0.012.
Turning to FUBP3 (UniProt Q96I24), the log2 fold change was -0.045.
In the case of GLCCI1 (UniProt Q86VQ1), the log2 fold change was -0.175.
Same read-out and setting: with FAT1 (UniProt Q14517) the figure was -0.052.
Take FECH isoform 2 (UniProt P22830): the log2 fold change was 0.248.
Still for that read-out and setting: with GSTT1 (UniProt P30711) the figure was 0.043.
On to HECTD1 (UniProt Q9ULT8), for which the log2 fold change was -0.032.
Turning to FHOD1 (UniProt Q9Y613), the log2 fold change is -0.089.
On to GLRX3 (UniProt O76003), for which the log2 fold change was -0.014.
HDAC2 (UniProt Q92769): the log2 fold change was -0.001.
Consider HMGCR isoform 3 (UniProt P04035), for which the log2 fold change is -0.062.
Same read-out and setting: with HSPA8 (UniProt P11142) the figure was -0.003; with GLYR1 (UniProt Q49A26), -0.01.
HNRNPK isoform 2 (UniProt P61978): the log2 fold change was 0.017.
As to HDAC7 isoform 5 (UniProt Q8WUI4), the log2 fold change is -0.021.
The same measure, in the same setting: with FASTKD1 (UniProt Q53R41) the figure was -0.064.
The same measure, in the same setting: with GNL1 (UniProt P36915) the figure was -0.03; with GTF2E1 (UniProt P29083), 0.093; with GLA (UniProt P06280), 0.03.
For the target FBXO42 (UniProt Q6P3S6), the log2 fold change was -0.007.
Consider HRAS (UniProt P01112), for which the log2 fold change is -0.007.
Turning to IFT80 isoform 3 (UniProt Q9P2H3), the log2 fold change is 0.039.
With HBA1 (UniProt P69905), the log2 fold change was 0.345 (active).
As to HIKESHI (UniProt Q53FT3), the log2 fold change is 0.065.
Take HADHB (UniProt P55084): the log2 fold change was 0.108.
In the case of GOPC (UniProt Q9HD26), the log2 fold change was -0.02.
For the target HBQ1 (UniProt P09105), the log2 fold change was 0.117.
The same measure, in the same setting: with HNRNPH2 (UniProt P55795) the figure was 0.041; with GIGYF2 (UniProt Q6Y7W6), -0.025.

Compound in another experiment: Cn1cncc1[C@@](N)(c1ccc(Cl)cc1)c1ccc2c(c1)c(-c1cccc(Cl)c1)cc(=O)n2C [tipifarnib]
The experiment is described as above. Summed up: as §1
With HSPA8 (UniProt E9PK54), the log2 fold change is 0.227.
As for FUCA1 (UniProt P04066), the log2 fold change is -0.001.
For the target GCSH (UniProt P23434), the log2 fold change was -0.017.
Take IFNGR1 (UniProt P15260): the log2 fold change was 0.119.
GSTM4 (UniProt Q03013): the log2 fold change was -0.023.
For GHDC (UniProt Q8N2G8), the log2 fold change was 0.146.
For the target FUBP3 (UniProt Q96I24), the log2 fold change is 0.014.
For the target GLCCI1 (UniProt Q86VQ1), the log2 fold change is 0.075.
As to FAT1 (UniProt Q14517), the log2 fold change is 0.077.
As to FECH isoform 2 (UniProt P22830), the log2 fold change is 0.134.
Take GSTT1 (UniProt P30711): the log2 fold change is -0.065.
Turning to HECTD1 (UniProt Q9ULT8), the log2 fold change was -0.088.
Turning to FHOD1 (UniProt Q9Y613), the log2 fold change is 0.041.
As for GLRX3 (UniProt O76003), the log2 fold change was -0.082.
Still for that read-out and setting: with HDAC2 (UniProt Q92769) the figure was 0.027; with HMGCR isoform 3 (UniProt P04035), -0.021.
For HSPA8 (UniProt P11142), the log2 fold change is 0.037.
In the case of GLYR1 (UniProt Q49A26), the log2 fold change was 0.054.
On the same count and under the same terms, with HNRNPK isoform 2 (UniProt P61978) the figure was 0.007.
Regarding HDAC7 isoform 5 (UniProt Q8WUI4), the log2 fold change was 0.093.
Regarding GNL1 (UniProt P36915), the log2 fold change is -0.152.
Turning to GTF2E1 (UniProt P29083), the log2 fold change was -0.13.
Turning to GLA (UniProt P06280), the log2 fold change is 0.064.
Consider FBXO42 (UniProt Q6P3S6), for which the log2 fold change is 0.006.
For HRAS (UniProt P01112), the log2 fold change is 0.006.
IFT80 isoform 3 (UniProt Q9P2H3): the log2 fold change was -0.07.
HBA1 (UniProt P69905): the log2 fold change is -0.084.
As for HIKESHI (UniProt Q53FT3), the log2 fold change was -0.043.
In the case of HADHB (UniProt P55084), the log2 fold change was -0.264.
Take GOPC (UniProt Q9HD26): the log2 fold change was 0.127.
On to HBQ1 (UniProt P09105), for which the log2 fold change is -0.125.
On to HNRNPH2 (UniProt P55795), for which the log2 fold change was -0.236.
Same read-out and setting: with GIGYF2 (UniProt Q6Y7W6) the figure was -0.119.

The values are drawn from the supplement of paper PMC10849652.
